# In PubChem BioAssay (NCATS):
# Records with an inconclusive call do not appear. Active and inactive are the calls of the source. The call rests on the fitted dose curve; in most records, active means well fitted cell-killing curve with a large enough effect; inconclusive means small, poorly fitted or top-dose-only effect; inactive means no such curve, though single readings can be large or run the other way.
# Experiment: qHTS of pediatric cancer cell lines to identify multiple opportunities for drug repurposing: Primary screen for A673 cells (AID 1347092); further: nearly all actives have a fitted effect of over 45% in size
# Conditions: A673 Ewing sarcoma viability, CellTiter-Glo ATP luminescence, 48 h; series mostly up to 46 µM; activity change, negative = cytotoxic: at the top concentration
# Excerpt: Drug repurposing or repositioning has been offered as a strategy for drug development in oncology programs. This approach has special potential for childhood cancers and other rare or orphan diseases, where the expected return on new drug development has been a disincentive to pharmaceuticals. […] In this project we exploit the poly-pharmacology of drugs to discover new indications via phenotypic screening of a panel of 19 well-characterized cell lines derived from solid tumors seen in children and adolescents. The goal is to identify approved drugs with previously unrecognized anticancer properties that has the potential to reveal new mechanisms and biological processes involved in carcinogenesis or drug resistance. We employed a titration-based paradigm (quantitative high-throughput screening or qHTS), where all compounds were tested at multiple concentrations for their effect on cell viability. Concentration-response curves (CRCs) were derived directly from the primary screen, and both potency and efficacy values were used to identify compounds with robust bioactivity profiles. We screened the NIH Chemical Genomics Center (NCGC) Pharmaceutical Collection (NPC) and Mechanism Interrogation Plate (MIPE) small molecule collections of approved and investigational compounds against these cell lines; and measured metabolically active cells after 48 hours of compound treatment as a proxy for cell viability. […] Assay Submitter: Nathalia J. Martinez, National Center for Advancing Translational Sciences, National Institutes of Health, Rockville, MD, USA; email: natalia.martinez@nih.gov. Shen, M et al. Quantitative high-throughput phenotypic screening of pediatric cancer cell lines identifies multiple opportunities for drug repurposing. Oncotarget 2017 Dec 19;9(4):4758-4772. PMID 29435139.
# The cells were obtained from University of North Carolina (UNC), Pediatric Preclinical Testing Program (PPT), and Coriell Institute (CI). qHTS cell viability assay: Cells were assayed in growth media at a density of 500-1,000 cells/well. Five microliters of cells were dispensed into 1,536-well, white, solid-bottom, TC-treated plates (Greiner Bio One) using a multidrop dispenser and incubated at 37 degrees C, 5% CO2, under a humidified atmosphere for 5 hours. Twenty-three nanoliters of compounds and controls (neutral control DMSO or positive control bortezomib at final concentration of 2.3 uM) were subsequently transferred by Kalypsys pintool. For primary screens, the MIPE collection was tested at 11-point dilutions (final concentrations range from 0.78 nM to 46 µM) and the NPC collection at 8-point dilutions (final concentrations range from 0.59 nM to 46 µM). Compounds tested in follow-up screens were assayed at 11-point dilutions. Cells were incubated for 48 hours, followed by addition of 3 uL of CellTiter-Glo (Promega). After a 15min incubation at room temperature, samples were analyzed for luminescence intensity using a ViewLux High-throughput CCD imager equipped with clear filters.
# On the % scale 0 is the no-effect control and ±100 the full control effect; potency means the concentration at half of the fitted maximal effect.
SMILES,Potency,"activity change, negative = cytotoxic"
Cc1nc(N)ncc1-c1nc(N2CCOCC2)c2sc(C(C)(C)O)cc2n1,1.18 µM (active),–
CN(c1ncccc1CNc1nc(Nc2ccc3c(c2)CC(=O)N3)ncc1C(F)(F)F)S(C)(=O)=O,4.69 µM (active),–
CN(C)c1nc(Cc2ccc(NC(=O)c3ccc4ccccc4c3)cc2)nc(Cl)c1CC(=O)O,–,-7.71% (inactive)
CCN(CC)CCCCNc1ncc2cc(-c3cc(OC)cc(OC)c3)c(NC(=O)NC(C)(C)C)nc2n1,18.7 µM (active),–
COC(=O)Nc1nc2ccc(C(=O)c3ccc(F)cc3)cc2[nH]1,0.59 µM (active),–
CC(=O)Nc1sc2c(c1-c1nc3ccccc3s1)CNC2,18.7 µM (active),–
OCc1ccc(-c2ccc(-c3ccc(CO)s3)o2)s1,0.148 µM (active),–
CNC(=O)c1ccc(N2C(=S)N(c3cnc(C#N)c(C(F)(F)F)c3)C(=O)C23CCC3)cc1F,1.48 µM (active),–
Cc1[nH]c2ccccc2c1CCNCc1ccc(C=CC(=O)NO)cc1,0.148 µM (active),–
Cn1c(=O)n(-c2ccc(C(C)(C)C#N)cc2)c2c3cc(-c4cnc5ccccc5c4)ccc3ncc21,0.0296 µM (active),–
C[C@H]1C[C@@H]2[C@@H]([C@@H](O)C[C@@]3(C)[C@H]2CC[C@]3(O)C(=O)CO)[C@@]2(C)C=CC(=O)C=C12,–,10.6% (inactive)
Cc1cn2c(-c3cn[nH]c3)cnc2c(Nc2ccc(C(=O)N3CCNCC3)cc2F)n1,14.8 µM (active),–
CN[C@H]1CCc2cc(OC)c(OC)c(OC)c2-c2ccc(OC)c(=O)cc21,0.0012 µM (active),–
Cc1ccc(C(=O)Nc2cccc(C(F)(F)F)c2)cc1-c1ccc2nc(NCCN3CCOCC3)ncc2c1,4.69 µM (active),–
Cc1ccc(C(N)=O)cc1Nc1nccc(-c2cn(C(C)C)c3cnccc23)n1,3.72 µM (active),–
Nc1nc(Nc2ccc(S(N)(=O)=O)cc2)nn1C(=O)c1c(F)cccc1F,2.96 µM (active),–
CC(C)c1ccc(Cn2ccc3c4c(N)nc(NC5CC5)nc4ccc32)cc1,2.96 µM (active),–
COc1cc2c(NC3CCN(C(C)C)CC3)nc(C3CCCCC3)nc2cc1OCCCN1CCCC1,5.9 µM (active),–
COc1cc2c(Oc3ccc(-c4cnc(Nc5ccc(F)cc5)n(C)c4=O)cc3F)ccnc2cc1OCCCN1CCOCC1,5.9 µM (active),–
Cc1cc(Nc2cc(N3CCN(C)CC3)nc(C=Cc3ccccc3)n2)n[nH]1,10.8 µM (active),–

SMILES,Potency,"activity change, negative = cytotoxic"
N#Cc1c(O)c2c(-c3ccc(-c4ccccc4O)cc3)csc2[nH]c1=O,–,4.49% (inactive)
O=C(Nc1cc(C(F)(F)F)cc(C(F)(F)F)c1)c1cc(Cl)ccc1O,4.69 µM (active),–
CCN1CCN(Cc2ccc(-c3cc4c(N[C@H](C)c5ccccc5)ncnc4[nH]3)cc2)CC1,0.001 µM (active),–
COc1cc(=C2C=c3ccccc3=N2)[nH]c1=Cc1[nH]c(C)cc1C,4.69 µM (active),–
C[C@]1(CO)CN(c2cc(C(=O)Nc3ccc4c(c3)-c3c(c(C(N)=O)nn3-c3ccc(F)cc3)CC4)c(Cl)cn2)C[C@@]1(C)CO,9.35 µM (active),–
COc1cc2c(Nc3ccc(NC(=O)c4ccccc4)cc3)ncnc2cc1OCCCN1CCOCC1,14.8 µM (active),–
Cc1cn(-c2cc(NC(=O)c3ccc(C)c(Nc4nccc(-c5cccnc5)n4)c3)cc(C(F)(F)F)c2)cn1,–,-26.3% (inactive)
COc1cc2ncn(-c3cc(OCc4ccccc4C(F)(F)F)c(C(N)=O)s3)c2cc1OC,0.469 µM (active),–
COc1cc2c(cc1-c1c(C)noc1C)ncc1[nH]c(=O)n([C@H](C)c3ccccn3)c12,4.69 µM (active),–
COc1ccc(CC2c3cc(OC)c(OC)cc3CC[N+]2(C)CCC(=O)OCCCCCOC(=O)CC[N+]2(C)CCc3cc(OC)c(OC)cc3C2Cc2ccc(OC)c(OC)c2)cc1OC (stereo not given),–,-4.72% [at 9.22 µM] (inactive)
CCCCCN(CCC12CC3CC(CC(C3)C1)C2)C(=O)NCCCc1ccncc1,18.7 µM (active),–
COc1ccc(C=Cc2cc(OC)c(OC)c(OC)c2)cc1O,0.001 µM (active),–
NCC(=O)Nc1ccc(-n2nc(C(F)(F)F)cc2-c2ccc3c(ccc4ccccc43)c2)cc1,23.5 µM (active),–
CCc1c2c(nc3ccc(O)cc13)-c1cc3c(c(=O)n1C2)COC(=O)[C@]3(O)CC,0.0074 µM (active),–
CC[C@@]1(O)C(=O)OCc2c1cc1n(c2=O)Cc2cc3cc(O)ccc3nc2-1,0.0296 µM (active),–
C[C@@H](Oc1cc(-c2cnn(C3CCNCC3)c2)cnc1N)c1c(Cl)ccc(F)c1Cl,14.8 µM (active),–
CNC(=O)c1nn(C)c2c1C(C)(C)Cc1cnc(Nc3ccc(N4CCN(C)CC4)cc3)nc1-2,2.96 µM (active),–
CC1(C)OC2=C(C(=O)c3ccccc3C2=O)[C@H](NCc2ccccc2)[C@H]1O,0.469 µM (active),–
CN(C)CC(C)(C)CNc1nn2c(-c3ccccc3)nnc2cc1C1CCC1,0.743 µM (active),–
COc1cc2nccc(Oc3ccc(NC(=O)C4(C(=O)Nc5ccc(F)cc5)CC4)cc3)c2cc1OC,1.48 µM (active),–
